The nature of experiment [1]: ATG_CRE_CIS: Attagene CIS-FACTORIAL HepG2 Assay for human cAMP Responsive Element (CRE) binding protein 3 (AID 2282926). The note with it: HepG2 CRE cis-reporter, Attagene multiplexed mRNA; actives raise or lower the signal. In short, it runs like this: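 Transfected HepG2 were treated for 24 hours, then RNA was extracted and reporter cDNA amplified with sequence-specific primers. Labelled fragments were separated by capillary electrophoresis, and the CRE signal was fitted bidirectionally with DMSO as baseline.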

The target in experiment [2] is CCAAT/enhancer-binding protein beta (Homo sapiens) (UniProt P17676). The experiment is described as follows: ATG_C_EBP_CIS: Attagene CIS-FACTORIAL HepG2 Assay for human CCAAT/Enhancer Binding Protein (C/EBP) beta (AID 2282927). The conditions noted are these: HepG2 Attagene cis-factorial transcription factor reporter; actives raise or lower the signal. The essentials: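 Transiently transfected HepG2 (MRTU library, endogenous TF-driven promoters); 24 h dosing; total RNA → oligo(dT) RT → PCR → 6-FAM primer extension → HpaI digest → CE; fit bidirectionally vs DMSO.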

The nature of experiment [3]: ATG_CMV_CIS: Attagene CIS-FACTORIAL HepG2 Assay for human CMV (Internal Marker) (AID 2282928).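 Further: endpoint acts as a background internal control marker rather than a target.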 The conditions noted are these: HepG2 CMV promoter reporter, transcription factor profiling; actives raise or lower the signal. In short, it runs like this:
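Cell system: HepG2, transiently transfected multiple reporter units under cis promoters. Exposure: 24 h. Detection: RT-PCR, FAM labeling, HpaI digestion, capillary electrophoresis. Analysis: bidirectional, DMSO baseline.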

Experiment [4] in a line: ATG_DR4_LXR_CIS: Attagene CIS-FACTORIAL HepG2 Assay for human Liver X Receptor (LXR), DR4 submotif (AID 2282929). The conditions noted are these: HepG2 Attagene DR4 cis-reporter, mRNA transcription; actives raise or lower the signal. In short, it runs like this: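 HepG2 cells were transiently transfected with multiple cis-regulated reporter units and dosed for 24 hours. The DR4 reporter mRNA was quantified by RT-PCR, 6-FAM labelling and capillary electrophoresis. Bidirectional fits used DMSO as baseline.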

Experiment [5] has as its target Aryl hydrocarbon receptor (Homo sapiens) (UniProt P35869). The experiment in a line: ATG_Ahr_CIS: Attagene CIS-FACTORIAL HepG2 Assay for human Aryl Hydrocarbon Receptor (Ahr) (AID 2282930). The note with it: HepG2 AhR cis-factorial reporter transcription; actives raise or lower the signal. In short, it runs like this: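 Read-out: reporter mRNA quantified by RT-PCR with fluorescent primer extension and capillary electrophoresis. Human HepG2 liver cells carried transfected cis-promoter reporter units and were exposed to chemical for 24 h; gain or loss fitted relative to DMSO.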

Experiment [6] can be described thus: ATG_AP_1_CIS: Attagene CIS-FACTORIAL HepG2 Assay for human Activator Protein 1 (AP-1) (AID 2282931). The note with it: HepG2 Attagene cis-factorial AP-1 reporter mRNA; actives raise or lower the signal. The essentials:
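HepG2 cells transiently transfected with cis-element-driven reporter transcription units, dosed for 24 hours. Reporter mRNA measured by RT-PCR, 6-FAM labelling, HpaI digestion and capillary electrophoresis. Bidirectional fitting against DMSO baseline.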

A short description of experiment [7]: ATG_AP_2_CIS: Attagene CIS-FACTORIAL HepG2 Assay for human Activator Protein 2 (AP-2) (AID 2282932). The conditions noted are these: HepG2 AP-2 cis-reporter, Attagene transcription factor profiling; actives raise or lower the signal. The essentials:
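Multiplexed mRNA reporter assay in HepG2: cis-regulated units report endogenous factor activity after 24 h treatment. Fluorescence from capillary electrophoresis of RT-PCR products gives the signal, with DMSO as baseline.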

A short description of experiment [8]: ATG_BRE_CIS: Attagene CIS-FACTORIAL HepG2 Assay for human Bone Morphogenetic Protein (BMP) Response Element (BRE) (AID 2282933). The conditions noted are these: HepG2 BMP response element reporter, Attagene transcription factor profiling; actives raise or lower the signal. In short, it runs like this:
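Transient MRTU transfection of human HepG2 liver cells; 24 h compound treatment; total RNA isolated, reverse-transcribed, PCR-amplified, 6-FAM labelled, HpaI-cut, capillary electrophoresis. DMSO = negative control/baseline, bidirectional fit.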

Experiment [9] has as its target Retinoic acid receptor alpha (Homo sapiens) (UniProt P10276). The experiment is described as follows: ATG_DR5_RAR_CIS: Attagene CIS-FACTORIAL HepG2 Assay for human Retinoic Acid Receptor Alpha (RARE), DR5 submotif (AID 2282934).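 On AC50: reporter responds to endogenous RAR alpha beta and gamma in HepG2 not RARA alone.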 The conditions noted are these: HepG2 Attagene cis-factorial RARE DR5 reporter, mRNA; actives raise or lower the signal. In short, it runs like this:
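Read-out: DR5-driven reporter transcript measured by RT-PCR, 6-FAM primer extension, HpaI digest and capillary electrophoresis. Human HepG2 liver cells carry transiently transfected cis-element reporter constructs; dosing lasts 24 h. Gain or loss of signal fitted against DMSO baseline.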

Experiment [10] addresses Transcription factor E2F1 (Homo sapiens) (UniProt Q01094). The experiment is described as follows: ATG_E2F_CIS: Attagene CIS-FACTORIAL HepG2 Assay for human E2F Transcription Factor 1 (AID 2282935). The note with it: HepG2 Attagene cis-reporter, E2F reporter RNA transcripts; actives raise or lower the signal. In short, it runs like this:
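Measures reporter transcript levels via RT-PCR with capillary electrophoresis detection in HepG2 cells harboring cis-regulated reporter units; 24 h post-dose; bidirectional curve fitting with DMSO as baseline.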

The source made the active and inactive calls. How the source made its calls: active means hit-call score of the fitted dose curve at least 0.9, where 1 is the maximum; inactive means score below 0.9.

Sequence of Aryl hydrocarbon receptor (Homo sapiens) (P35869 whole entry, looked up): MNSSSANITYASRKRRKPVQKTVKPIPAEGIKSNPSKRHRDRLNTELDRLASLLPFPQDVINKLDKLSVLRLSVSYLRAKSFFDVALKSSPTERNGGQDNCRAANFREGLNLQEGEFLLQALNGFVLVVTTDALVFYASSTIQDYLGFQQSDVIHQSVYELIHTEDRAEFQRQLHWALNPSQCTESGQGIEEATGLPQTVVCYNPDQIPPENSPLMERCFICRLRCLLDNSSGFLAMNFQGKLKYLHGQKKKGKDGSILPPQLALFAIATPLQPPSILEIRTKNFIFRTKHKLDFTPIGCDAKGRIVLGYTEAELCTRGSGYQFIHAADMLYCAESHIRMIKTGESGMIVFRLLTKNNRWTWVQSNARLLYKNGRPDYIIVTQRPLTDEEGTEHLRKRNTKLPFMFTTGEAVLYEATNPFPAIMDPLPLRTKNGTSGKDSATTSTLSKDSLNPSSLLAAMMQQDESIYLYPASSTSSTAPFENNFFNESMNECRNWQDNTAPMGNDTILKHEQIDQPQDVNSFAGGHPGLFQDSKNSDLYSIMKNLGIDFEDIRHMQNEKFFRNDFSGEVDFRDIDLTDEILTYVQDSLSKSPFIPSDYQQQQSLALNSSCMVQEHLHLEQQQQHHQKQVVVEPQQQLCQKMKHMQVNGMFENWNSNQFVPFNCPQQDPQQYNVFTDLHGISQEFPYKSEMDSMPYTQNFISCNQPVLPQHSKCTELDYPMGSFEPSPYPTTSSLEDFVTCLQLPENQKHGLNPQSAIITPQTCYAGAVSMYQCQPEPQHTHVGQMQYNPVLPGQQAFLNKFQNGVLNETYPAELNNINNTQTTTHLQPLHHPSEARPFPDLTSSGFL
Sequence of Retinoic acid receptor alpha (Homo sapiens) (P10276 whole entry, looked up): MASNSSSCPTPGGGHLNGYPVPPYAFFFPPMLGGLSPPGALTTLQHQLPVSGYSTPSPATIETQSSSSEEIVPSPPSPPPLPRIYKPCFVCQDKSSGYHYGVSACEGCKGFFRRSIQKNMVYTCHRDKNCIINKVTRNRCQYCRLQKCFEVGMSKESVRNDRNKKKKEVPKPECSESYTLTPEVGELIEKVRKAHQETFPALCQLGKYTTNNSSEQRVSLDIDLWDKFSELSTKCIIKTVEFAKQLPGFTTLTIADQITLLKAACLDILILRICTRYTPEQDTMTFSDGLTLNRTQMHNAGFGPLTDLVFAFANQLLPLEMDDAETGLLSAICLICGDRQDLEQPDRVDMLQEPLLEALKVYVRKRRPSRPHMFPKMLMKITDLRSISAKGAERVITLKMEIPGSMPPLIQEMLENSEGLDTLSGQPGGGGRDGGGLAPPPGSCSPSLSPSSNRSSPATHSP
Sequence of Transcription factor E2F1 (Homo sapiens) (Q01094 whole entry, looked up): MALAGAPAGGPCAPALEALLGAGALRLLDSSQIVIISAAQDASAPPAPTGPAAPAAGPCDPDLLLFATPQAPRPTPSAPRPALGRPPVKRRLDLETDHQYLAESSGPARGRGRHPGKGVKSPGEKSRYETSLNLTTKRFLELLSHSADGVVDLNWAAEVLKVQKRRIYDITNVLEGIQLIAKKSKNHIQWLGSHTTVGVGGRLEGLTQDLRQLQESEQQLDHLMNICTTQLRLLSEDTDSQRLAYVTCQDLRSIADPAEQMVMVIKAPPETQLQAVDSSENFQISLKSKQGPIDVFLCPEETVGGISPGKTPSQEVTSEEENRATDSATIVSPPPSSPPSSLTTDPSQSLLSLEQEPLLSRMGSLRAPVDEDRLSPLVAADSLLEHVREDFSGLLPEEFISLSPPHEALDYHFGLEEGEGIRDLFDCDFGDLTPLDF
Sequence of CCAAT/enhancer-binding protein beta (Homo sapiens) (P17676 whole entry, looked up): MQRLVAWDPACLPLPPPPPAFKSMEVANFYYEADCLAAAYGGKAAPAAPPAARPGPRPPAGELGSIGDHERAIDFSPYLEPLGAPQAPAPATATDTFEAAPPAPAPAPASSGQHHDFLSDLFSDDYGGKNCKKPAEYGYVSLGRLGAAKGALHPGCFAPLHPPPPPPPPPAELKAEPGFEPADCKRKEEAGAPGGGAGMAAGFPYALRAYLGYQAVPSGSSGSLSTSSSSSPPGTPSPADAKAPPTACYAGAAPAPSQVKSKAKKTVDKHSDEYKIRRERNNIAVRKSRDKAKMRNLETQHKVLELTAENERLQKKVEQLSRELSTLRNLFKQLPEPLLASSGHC

On to `O=C(NS(=O)(=O)/C=C/c1ccccc1)c1ccc(F)cc1Cl`, for which the outcome in experiment [1], in experiment [2], in experiment [3], in experiment [4], in [5] and in [6] was inactive. Further, the call in experiment [7], in experiment [8], in [9] and in experiment [10] was inactive.

Turning to `CCc1cc(SCc2sc(-c3ccc(C(F)(F)F)cc3)nc2CN2CCN(c3ccc(OC)cc3)CC2)ccc1OCC(=O)O`, the result in experiment [1], in [2], in [3], in experiment [6], in [7] and in experiment [9] was inactive. The half-maximal activity concentration (AC50) in experiment [4] is 3.68 µM (active); in [5], 17.4 µM (active); in [8], 18.2 µM (active); in experiment [10] it was 1.9 µM (active).

With `CC(C)CCCCCCCOC(=O)CCCCC(=O)OCCCCCCCC(C)C`, the result in experiment [1], in experiment [3], in experiment [4], in experiment [6], in experiment [7] and in experiment [8] was inactive. For the same compound, in experiment [10], the result was inactive. The AC50 in experiment [5] is 64.9 µM (active); in [9], 18 µM (active).

Turning to `CC(C)=CCCC(C)=CC=O`, the AC50 in experiment [1] is 162 µM (active); in experiment [4] it was 183 µM (active); in [5], 78.9 µM (active); in [6] it was 137 µM (active); in experiment [8], 139 µM (active). In addition, the result in experiment [2], in [3], in experiment [7], in experiment [9] and in [10] was inactive.

`CCOC(=O)CC(CC(=O)OCC)(OC(C)=O)C(=O)OCC`: the outcome in experiment [1], in experiment [3], in experiment [4], in experiment [5], in experiment [6] and in experiment [7] was inactive. Further, the outcome in experiment [8], in experiment [9] and in [10] was inactive.

On to `C1N2CN3CN1CN(C2)C3`, for which the call in experiment [1], in experiment [3], in experiment [4], in experiment [5], in [6] and in experiment [7] was inactive. The compound was called inactive in experiment [8], in experiment [9] and in experiment [10].

Take `CCOCCO`: the outcome in experiment [1], in [3], in experiment [4], in experiment [5], in experiment [6] and in experiment [7] was inactive. Besides, the compound was called inactive in [8], in experiment [9] and in experiment [10].

In the case of `CCOC(=O)COc1ccc2c(c1)CC(NCC(O)c1cccc(Cl)c1)CC2` (centres undefined), in [1], the AC50 is 33 µM (active). For the same compound, the outcome in [2], in experiment [3], in experiment [4], in [5], in experiment [6] and in [7] was inactive. In addition, the compound was classed as inactive in experiment [8], in experiment [9] and in [10].

Take `CN(C)c1ccc(Cc2ccc(N(C)C)cc2)cc1`: the compound was classed as inactive in experiment [1], in [4], in [5], in [7], in experiment [9] and in experiment [10]. Moreover, the concentration at half-maximal activity (AC50) in experiment [3] was 70.4 µM (active); in [6], 65 µM (active); in experiment [8] it was 61.9 µM (active).

`CC(C)CCO`: the call in experiment [1], in experiment [2], in experiment [3], in experiment [4], in [5] and in experiment [6] was inactive. Besides, the call in experiment [7], in experiment [8], in experiment [9] and in experiment [10] was inactive.

Take `Cn1c(=O)cc(Oc2ccc(F)cc2F)c2cnc(NCC(C)(C)O)nc21`: the outcome in experiment [1], in experiment [2], in experiment [3], in experiment [4], in experiment [5] and in experiment [6] was inactive. Also, the result in [7], in experiment [8] and in experiment [10] was inactive.

Take `CC(C)=CCC/C(C)=C/CO`: the outcome in experiment [1], in experiment [2], in [3], in experiment [4], in experiment [5] and in experiment [6] was inactive. For the same compound, the outcome in experiment [7], in experiment [8] and in experiment [10] was inactive.

With `CCOC(=O)c1ccc(C2CCC(NC[C@H](O)COc3ccc(O)c(NS(C)(=O)=O)c3)CC2)cc1` (some centres undefined), the AC50 is 51.8 µM (active) in experiment [1]; 51.1 µM (active) in experiment [2]; 60 µM (active) in experiment [4]; 51.5 µM (active) in experiment [6]; 51.4 µM (active) in experiment [9]. The call in experiment [3], in [5], in experiment [7], in [8] and in [10] was inactive.

`CCOc1cccc(-n2cc(C(=O)N3CCN(c4cc(C(=O)O)c5ccccc5c4)CC3)nc2-c2ccc(C)cc2)c1`: the result in [1], in experiment [2], in experiment [3], in [5], in [7] and in experiment [10] was inactive. Besides, the AC50 was 25.1 µM (active) in experiment [4], 18.4 µM (active) in experiment [6], 54.7 µM (active) in experiment [8] and 26 µM (active) in experiment [9].

Turning to `Nc1ccc(Nc2ccccc2)cc1`, the result in [1], in experiment [4], in experiment [5], in [6], in experiment [7] and in experiment [8] was inactive. In addition, the outcome in experiment [9] and in experiment [10] was inactive. In addition, the AC50 in experiment [3] is 36.7 µM (active).

`COc1ccc2sc(C(=O)Nc3nnn[nH]3)c(OC(C)C)c2c1`: the compound was classed as inactive in experiment [1], in [2], in experiment [5], in experiment [7] and in experiment [10]. Also, the AC50 was 26.9 µM (active) in [3], 158 µM (active) in experiment [4], 27 µM (active) in [6] and 41.8 µM (active) in experiment [8].

Turning to `O=c1[nH]c2ccc(S(=O)CCN3CCC(Cc4ccc(F)cc4)CC3)cc2o1` (centres undefined), the outcome in experiment [1], in experiment [3], in [5], in experiment [6], in [7] and in [9] was inactive. Besides, the call in experiment [10] was inactive. The AC50 in [4] was 173 µM (active); in [8], 100 µM (active).

For `Cc1ccc(N)cc1O`, the call in experiment [1], in [3], in experiment [4], in experiment [6], in experiment [7] and in [8] was inactive. In addition, the call in experiment [9] and in experiment [10] was inactive. In addition, in experiment [5], the half-maximal activity concentration (AC50) is 2.56 µM (active).

`COC(=O)c1c(Cl)c(Cl)c(C(=O)OC)c(Cl)c1Cl`: the compound was classed as inactive in experiment [1], in experiment [3], in experiment [4], in experiment [5], in [6] and in experiment [7]. The call in [8] and in experiment [10] was inactive.

On to `O=C1CCC(N2C(=O)c3ccccc3C2=O)C(=O)N1` (centres undefined), for which the call in experiment [1], in experiment [3], in experiment [4], in [5], in experiment [6] and in experiment [7] was inactive. For the same compound, the compound was classed as inactive in [8], in [9] and in experiment [10].

As for `C=CCCCCCCCCC(=O)O`, the call in experiment [1], in [3], in [4], in experiment [5], in experiment [6] and in experiment [7] was inactive. The call in [8], in experiment [9] and in experiment [10] was inactive.

For `CCCCCCCCO`, the call in [1], in experiment [3], in experiment [4], in experiment [5], in experiment [6] and in experiment [7] was inactive. Also, the call in experiment [8] and in experiment [10] was inactive. In addition, the AC50 in experiment [9] was 25.3 µM (active).
